# An excerpt weighted towards active compounds, which were near 3.5% of everything screened.
# 14-3-3 Bad inh = disrupts binding of bovine 14-3-3 zeta to phospho-Bad peptide; 0.71% of 220,000 active; TR-FRET 14-3-3zeta/Dy647-pBad peptide displacement, 1 h; P63103; inhibition, % at 21.7 µM;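 active = inhibition above about 70%, limit read from the data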;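 note: 0% = full 14-3-3 plus peptide FRET controls and 100% = background without 14-3-3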
# Mcl1 Noxa PPI = disrupts binding of human Mcl-1 to Noxa peptide; Q07820; TR-FRET Mcl-1/Noxa peptide binding, 2 h; inhibition, % at 21.7 µM; 1.5% of 220,000 active; AID 1022;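 active = compounds that cut the protein-peptide binding signal by more than 50% relative to plate controls in a single-dose test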;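 note: His-tagged Mcl-1 with rhodamine Noxa BH3 peptide and terbium anti-His antibody; 0% = Mcl-1 plus Noxa peptide wells and 100% = peptide-only wells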
# Mcl-1 Bim block = human Bim-Mcl-1 interaction inhibition; inhibition, % at 10 µM; Bead-based flow cytometry, Bim peptide-Mcl-1 binding; 0.1% of 190,000 active; Q07820; AID 1009; in the data active = inhibition above about 40%;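 note: 0% = no compound tracer wells and 100% = peptide blocker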
# eIF4E 4G PPI = eIF4E/eIF4G interaction inhibition in translation initiation. TR-FRET eIF4E-eIF4GI(517-606) binding, 2 h. inhibition, % at 21.7 µM. 0.37% of 220,000 active. P63073+Q04637;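 active = inhibition above about 30%, limit read from the data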;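 note: 0% = full FRET control wells and 100% = background wells lacking eIF4GI fragment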
# Target sequence (P63073 whole entry, looked up, the tested form may be a part): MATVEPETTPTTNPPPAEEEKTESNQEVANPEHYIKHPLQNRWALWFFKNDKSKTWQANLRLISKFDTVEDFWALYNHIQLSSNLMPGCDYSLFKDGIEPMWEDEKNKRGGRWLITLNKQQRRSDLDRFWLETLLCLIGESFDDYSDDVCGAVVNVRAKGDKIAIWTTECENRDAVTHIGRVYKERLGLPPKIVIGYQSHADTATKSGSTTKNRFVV
# Target sequence (Q04637 whole entry, looked up, the tested form may be a part): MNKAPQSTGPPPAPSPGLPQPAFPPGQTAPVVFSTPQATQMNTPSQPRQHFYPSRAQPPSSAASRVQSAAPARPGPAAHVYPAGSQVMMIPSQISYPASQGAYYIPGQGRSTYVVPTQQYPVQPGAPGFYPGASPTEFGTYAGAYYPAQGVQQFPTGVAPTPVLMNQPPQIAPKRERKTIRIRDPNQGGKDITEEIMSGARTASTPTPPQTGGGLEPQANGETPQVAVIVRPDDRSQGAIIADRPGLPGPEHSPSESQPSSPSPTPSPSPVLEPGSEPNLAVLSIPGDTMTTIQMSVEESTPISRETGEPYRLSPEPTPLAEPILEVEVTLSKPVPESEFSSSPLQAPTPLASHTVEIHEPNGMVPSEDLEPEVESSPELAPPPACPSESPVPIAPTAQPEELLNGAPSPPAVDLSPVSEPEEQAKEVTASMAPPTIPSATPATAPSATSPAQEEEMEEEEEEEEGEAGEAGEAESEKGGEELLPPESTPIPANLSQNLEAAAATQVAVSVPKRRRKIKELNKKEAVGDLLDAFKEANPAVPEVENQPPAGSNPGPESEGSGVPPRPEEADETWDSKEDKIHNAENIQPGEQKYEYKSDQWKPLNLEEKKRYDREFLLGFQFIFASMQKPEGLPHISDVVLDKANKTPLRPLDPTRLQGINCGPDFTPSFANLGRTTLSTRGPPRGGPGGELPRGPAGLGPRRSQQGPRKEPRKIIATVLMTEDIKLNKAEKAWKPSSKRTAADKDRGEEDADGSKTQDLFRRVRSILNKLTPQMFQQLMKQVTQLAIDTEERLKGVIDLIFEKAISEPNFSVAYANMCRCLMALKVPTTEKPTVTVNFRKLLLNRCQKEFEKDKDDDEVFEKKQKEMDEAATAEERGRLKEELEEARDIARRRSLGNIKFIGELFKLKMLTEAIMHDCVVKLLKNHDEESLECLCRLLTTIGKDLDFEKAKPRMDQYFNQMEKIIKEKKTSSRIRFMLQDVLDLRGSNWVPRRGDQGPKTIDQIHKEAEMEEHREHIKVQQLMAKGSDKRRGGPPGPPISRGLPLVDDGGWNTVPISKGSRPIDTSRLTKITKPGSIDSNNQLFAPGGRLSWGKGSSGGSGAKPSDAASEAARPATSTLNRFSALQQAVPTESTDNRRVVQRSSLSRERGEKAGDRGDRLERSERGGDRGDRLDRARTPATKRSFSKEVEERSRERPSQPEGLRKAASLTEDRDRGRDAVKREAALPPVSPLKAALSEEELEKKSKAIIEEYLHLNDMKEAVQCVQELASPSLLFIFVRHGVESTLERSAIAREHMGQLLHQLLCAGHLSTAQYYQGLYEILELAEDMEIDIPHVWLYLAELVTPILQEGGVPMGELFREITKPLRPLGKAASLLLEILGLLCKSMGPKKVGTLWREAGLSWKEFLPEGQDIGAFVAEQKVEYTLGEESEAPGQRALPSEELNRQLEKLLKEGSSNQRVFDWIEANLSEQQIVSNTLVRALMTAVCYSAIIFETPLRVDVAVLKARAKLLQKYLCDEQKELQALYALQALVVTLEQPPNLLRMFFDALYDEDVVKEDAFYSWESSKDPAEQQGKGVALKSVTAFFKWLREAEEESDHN
# Mcl1 Bid PPI = disrupts binding of human Mcl-1 to Bid peptide; Q07820; TR-FRET Mcl-1/Bid-Dy647 peptide binding, 1536-well; inhibition, % at 21.7 µM; 0.97% of 220,000 active;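 active = compounds that cut the binding signal by more than half at the single screening dose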;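 note: His-tagged Mcl-1 with europium anti-His antibody binding Bid BH3 peptide; 0% = Mcl-1 plus peptide wells and 100% = peptide-only wells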
# Hck Nef HTS = blocks Nef-activated human Hck kinase. P08631. 0.68% of 220,000 active. inhibition, % at 20 µM. Recombinant Hck-YEEI plus Nef, Z-Lyte FRET kinase assay;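 active = Hck-Nef kinase inhibition above about 50%, limit read from the data; inactive = inhibition below that limit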;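 note: 0% = DMSO with Hck plus Nef and 100% = Hck alone without Nef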
# Numbers without * were called inactive; · = no result given; ! = not active in a repeat; [ ] = remark or other dose.
SMILES,14-3-3 Bad inh,Mcl1 Noxa PPI,Mcl-1 Bim block,eIF4E 4G PPI,Mcl1 Bid PPI,Hck Nef HTS
CCOc1ccc(Nc2nnc(Cc3ccc(OC)cc3)c(=O)[nH]2)cc1,-10,5,-5,1,-13,36
Cc1ccc(C(=O)Nc2cccc(C(F)(F)F)c2)cc1NC(=O)c1nccn1C,19,-22,·,-2,-12,40
O=C(N=C1N=C2C=CC(Br)=CN2Cc2ccccc21)c1ccc([N+](=O)[O-])cc1[N+](=O)[O-],0,2,·,-5,-7,10
O=C(NCc1ccncc1)C(=O)N/N=C/c1cccnc1,26,1,0,-1,-19,14
CCOC(=O)C1=C(Cc2ccc(C)cc2)C(=O)c2ccccc2C1=O,-1,67*,0,12,-16,-3
O=C(/C=C/N1CCOCC1)c1coc2ccccc12,3,-3,-1,-3,71*,1
CN(C)C(CNc1ncnc2sc3c(c12)CCCC3)c1ccco1 (stereo unspecified),5,33,1,4,-25,7
COc1ccc(C(CC(=O)N2CCCC(C)C2)c2c(OC)cc(OC)c3c(-c4ccccc4)cc(=O)oc23)cc1 (stereo unspecified),24,59*,·,26,-103,-7
CCOC(=O)C1=C(C)N(c2ccc(C)cc2)C(=O)/C1=C\c1cccs1,-9,52*,0,-6,-45,1
CCOC(=O)c1cnn(C(=O)c2ccccc2)c1N,10,14,-8,45*[fluorescence artefact?],17,-7
CCOC(=O)c1ccc(NC(=O)CC2S/C(=N/N=C/c3c[nH]c4ccccc34)NC2=O)cc1 (stereo unspecified),27,61*,·,-3,63*,8
Cc1nc(NC(=O)c2cccc(-c3cc4ccccc4oc3=O)c2)ccc1Br,65,-34,-4,7,58*,22
CCCCC(=O)NC(NC(=S)N1CCCCCC1)C(Cl)(Cl)Cl (stereo unspecified),-15,11,-1,-2,-36,2
CCn1ccnc1CN(C)Cc1nc(CCC(C)C)no1,-9,-10,-3,2,-29,15
O=C(CSCCN1C(=O)c2ccccc2C1=O)Nc1ccc2ccccc2c1,6,3,-2,-6,-35,0
NC(=O)COC(=O)c1ccc(-c2ccccc2)cc1,-8,2,-9,4,-17,24
NNC(=O)c1ccc(N2CCc3ccccc32)c([N+](=O)[O-])c1,-21,25,-3,-2,-29,21
CCOC(=O)N1CCC(NC(=O)C2CCN(S(=O)(=O)N3CCCC3)CC2)CC1,-1,1,-2,-14,-28,0
C=CCn1c(SCC(=O)O)nnc1-c1cccc(Cl)c1,27,70*,2,10,-42,1
CCOC(=O)C1CCCCN1Cc1cc(OC)ccc1OC (stereo unspecified),91*,29,1,-5,35,-17
Cc1cc(Cl)ccc1OCCCC(=O)Nc1cccnc1,75*,7,0,7,15,-1
c1ccc(Nc2cccc(Nc3ccccc3)c2)cc1,29,88*,-6,13,20,26
COC(=O)Nc1ccc(S(=O)(=O)NCc2ccccn2)cc1,0,82*,4,-1,-4,18
COc1ccc(CNC(=O)CN(c2cccc([N+](=O)[O-])c2)S(C)(=O)=O)cc1,1,-14,3,-1,-16,11
CCOP(=O)(OCC)C(Nc1ccccc1)c1ccccc1C(F)(F)F (stereo unspecified),-5,5,·,7,-8,16
SMILES,14-3-3 Bad inh,Mcl1 Noxa PPI,Mcl-1 Bim block,eIF4E 4G PPI,Mcl1 Bid PPI,Hck Nef HTS
COC(=O)c1ccc(CO/N=C(\NC(C)=O)c2nonc2NC(C)=O)cc1,-2,-14,-7,-7,-37,1
O=[N+]([O-])c1cc([N+](=O)[O-])c2cccnc2c1Oc1ccccc1O,22,92*,0,9,-59,-1
Cc1ccc(-c2nnc3ccc(SC(C)C(=O)O)nn23)cc1 (stereo unspecified),6,78*,-2,-1,-8,0
CCCCN1CC(O)=C(c2nc(-c3ccc(Cl)cc3)cs2)C1=N,45,64*,5,-48,47,1
CCCCCCCCCCCCCCCC[n+]1cccc2ccccc21,97*[fluorescence artefact?],89*,0,92*[fluorescence artefact?],91*,107*
COc1ccc(-c2nn(CCC(=O)O)cc2/C=C2\SC(N)=NC2=O)cc1,-14,67*,-2,2,-35,2
Cn1c(=O)c(C(=O)CSc2nnc(Nc3ccccc3)s2)c(N)n(Cc2ccccc2)c1=O,13,70*,-4,-4,17,2
CCN1C(=O)c2cccc3c(NC(=O)C4CCCCC4)ccc1c23,7,43,-4,3,83*,1
Brc1cccc(OCCOCCn2ccnc2)c1,69,15,0,-3,72*,1
NS(=O)(=O)c1ccc(CCNC(=O)CSc2ccsc2[N+](=O)[O-])cc1,-7,53*,5,9,-35,21
COc1ccc(OC)c(Nc2ncnc3c2cnn3-c2ccccc2)c1,-1,4,-4,-2,6,-10
COCCn1c(-c2ccc(C)cc2)nc2oc3cc(OC)ccc3c(=O)c2c1=O,33,33,·,18,53*,5
CC1(C(=O)O)CCC(C(=O)N2CCCCC2)C1(C)C (stereo unspecified),-18,11,-1,-2,9,23
Cc1ccc(-c2cc(C(=O)OCC(=O)N(C)C3CCS(=O)(=O)C3)c3ccccc3n2)o1 (stereo unspecified),-2,78*,1,1,-61,21
CN(CC(=O)Nc1ccc(S(=O)(=O)N2CCCC2)cc1)Cc1c(F)cccc1Cl,-6,20,-4,0,-22,3
CN(C(=O)c1cc2c(s1)-c1ccccc1S(=O)(=O)C2)c1ccccc1,3,7,·,1,0,16
COc1ccccc1C1Nc2cccc3cccc(c23)N1,-25,33,0,0,8,3
CN(C(=O)c1c(Br)cnn1C)C12CC3CC(CC(C3)C1)C2,4,17,-1,1,3,1
O=C(c1cccs1)N1CCN(CCCc2ccccc2)CC1,72*,13,-8,2,29,11
O=C(CCC(=O)c1cccs1)Nc1ccc(N2CCCCC2)cc1,5,57*,-1,5,-51,32
Cc1cc(C)nc(/N=c2/ssnc2Cl)c1,25,5,-4,4,-12,0
COc1ccc(/C=N/NC(=O)c2nn(-c3ccc(C)c(C)c3)c(=O)c3ccccc23)cc1,-3,5,-3,-9,5,0
